This is part of a sample that, as a whole, favours compounds with a hit. Of some 83,000 tested, about 20% had one in any assay.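 Activity criterion: percent growth below 10, measured after cells in 96-well plates were exposed to a single compound concentration for 48 hours.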 Activity calls are given as the source filed them.

Data on 40 compounds can be found in PubChem BioAssay (NCI).

The subject of the test is HL-60(TB) leukemia. The test is described as follows: NCI-60 one-dose screen, 48 h (100 = growth as untreated, 0 = no growth, -100 = all killed). Particulars: 10 µM unless noted.
On to `COc1cc(/C=C2\CCCC3=C2NC(N)=NC3c2cc(OC)c(OC)c(OC)c2)cc(OC)c1OC` (stereo not given), for which the growth was -7.5% (active).
For `CN=C1C=C/C(=N/N=c2/ccn(O)cc2C)C=C1C`, the growth is 75.6% (inactive).
Regarding `CCCCC(CC#N)(CCC)CCC`, the growth was 104% (inactive).
As to `CCCOC(=O)c1nc(N(CC2CCCCC2)C(=O)NC)sc1/N=C/c1ccccc1`, the growth is -9.46% (active).
With `CCCC/C=C/[C@@H]1C[C@H]1CCO`, the growth is 111% (inactive).
As for `COc1ccc(C(c2cc(OC)c(OC)c(OC)c2)n2cncn2)cc1O` (stereo not given), the growth was -32.5% (active).
Consider `COc1ccc2c(c1)N(CCO)C1=C(C(=O)OC1)C2c1ccccc1` (stereo not given), for which the growth was -20% (active).
For `Cn1cc(C(=O)c2nc(-c3c[nH]c4ccc(Br)cc34)no2)c2cc(F)ccc21` the value was 94.7% (inactive); for `COc1cc2ncnc(Nc3ccc(F)c(Cl)c3)c2cc1NC(=O)/C=C/CN1CCCCC1`, -50.2% (active); for `CCCCCCCCCCCC[S+](C)CC(=O)[O-]` (stereo not given), 20.3% (inactive).
`COc1cccc(C(=O)Nc2ccc(CN3CCc4nc5cc(OC)c(OC)cc5cc43)cc2)c1`: the growth is 60% (inactive).
For `C[C@@H](Nc1cc(F)cc(F)c1)c1cc(C(=O)N(C)C)cc2c(=O)cc(N3CCOCC3)oc12` the value was 40.9% (inactive); for `Cc1ccc(-c2c(-c3ccccc3)c(=O)oc3ccc(C)cc23)cc1`, 87% (inactive).
Take `COc1ccc(/C=C(/C(=O)N2CCN(c3ccccc3)CC2)c2cc(OC)c(OC)c(OC)c2)cc1O`: the growth was -34.5% (active).
For `[O-]c1c[n+](-c2ccc(Cl)cc2)no1`, the growth was 89.4% (inactive).
As for `O=C1C=C(OCC=C(C(F)(F)F)C(F)(F)F)c2ccccc2C1=O`, the growth was -30% (active).
For `COC(=O)c1ccc(C(=Nc2ccc(N(C)C(=O)CN3CCN(C)CC3)cc2)c2c(O)[nH]c3ccc(C(=O)OC)cc23)cc1` the value was 14.4% (inactive); for `COc1ccc(C(=O)COc2cccc(/C=C3\CSc4ccc(C)cc4C3=O)c2)cc1`, 45.6% (inactive); for `CC1Cc2c(Cl)ncnc2N(C)c2ccccc21` (stereo not given), 11.8% (inactive).
Consider `O=C1CCN2C(=O)Nc3ccccc3C2C1` (stereo not given), for which the growth was 94.5% (inactive).
Consider `COc1ccc2c(c1)sc1nc(-c3ccccc3)c(-c3cccnc3)n12`, for which the growth is 105% (inactive).
`Cc1cc2nc3c(=O)[nH]c(=O)nc-3n(CC=O)c2cc1C`: the growth is -55.8% (active).
Under `Cc1nn(-c2ccccc2)c(Oc2c(Cl)cccc2Cl)c1/C=N/N=c1\sc2ccccc2n1C` stands 43.1% (inactive); under `O=C(O)c1ccc2c3c(ncnc13)-c1ccccc1C2=O`, 85.1% (inactive).
Consider `O=C(Nc1ccc(Cl)cc1)Nc1ccc(Oc2nncc3ccccc23)cc1`, for which the growth is 3.65% (active).
Turning to `C(/C=C/c1ccccc1)=Nc1ccc(CCc2ccc(N=C/C=C/c3ccccc3)cc2)cc1`, the growth is 42.9% (inactive).
Regarding `COc1ccc(C2OC(c3cc(-c4cc5ccccc5o4)nn3-c3ccccc3)=NN2C(C)=O)cc1` (stereo not given), the growth is 84.3% (inactive).
Turning to `COc1cc(C2C3=C(COC3=O)Nc3c2ccc2c3CCCC2)cc2c1OCO2` (stereo not given), the growth was -6.76% (active).
As to `COc1ccc(-c2nc(SCC(=O)c3ccc(Br)cc3)[nH]c(=O)c2C#N)cc1`, the growth is 91.5% (inactive).
`Cc1cccc(-n2c(C)nc3ccc(NC(=O)NCCCl)cc3c2=O)c1`: the growth is 113% (inactive).
With `Nc1nc(N)c(N=Nc2c(Br)cc(S(N)(=O)=O)cc2Br)c(N)n1`, the growth is 105% (inactive).
For `Cc1nn(-c2ccccc2)c(N)c1N=C1NC(=O)/C(=C/c2ccc(Br)cc2)S1`, the growth was 77.9% (inactive).
In the case of `CCOC(=O)c1c(C)nc2c(c1N)/C(=C/c1cccs1)C(=O)N2Cc1ccccc1`, the growth was 60.4% (inactive).
`O=C(CCN1CCCC1)c1ccc([N+](=O)[O-])cc1`: the growth was -21.1% (active).
Take `CC(=O)N(O)c1ccc(/C=C/c2ccccc2)cc1`: the growth was 23.4% (inactive).
With `COc1cc(C(=O)N2N=C(c3ccc(S(C)(=O)=O)cc3)CC2c2ccco2)cc(OC)c1OC` (stereo not given), the growth is 90.3% (inactive).
In the case of `COc1ccc(/C(C#N)=C/c2ccccc2OC)cc1`, the growth is -0.826% (active).
Under `O=C(NCc1cn(Cc2cccc(Oc3ccccc3)c2)nn1)c1cccnc1NCc1ccc(Cl)cc1` stands 3.88% (active); under `COC(=O)Nc1nc2ccc(S(=O)c3ccccc3)cc2[nH]1` (stereo not given), 22.7% (inactive).
With `COc1cc(NCc2ccccc2O)c2ncccc2c1`, the growth is 51% (inactive).
